This is a sample that favours compounds with a hit; in the whole collection about 1.1% have one here.
HePTP inh: inhibitors of human HePTP phosphatase | recombinant HePTP phosphatase activity, OD absorbance | inhibition, % at 20 µM | actives 0.64% (n = 110,000) | AID 521; in the data active = inhibition above about 50%;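 note: plate controls were vehicle for no effect and reference inhibitor for full effect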
Target sequence (P35236 whole entry, looked up): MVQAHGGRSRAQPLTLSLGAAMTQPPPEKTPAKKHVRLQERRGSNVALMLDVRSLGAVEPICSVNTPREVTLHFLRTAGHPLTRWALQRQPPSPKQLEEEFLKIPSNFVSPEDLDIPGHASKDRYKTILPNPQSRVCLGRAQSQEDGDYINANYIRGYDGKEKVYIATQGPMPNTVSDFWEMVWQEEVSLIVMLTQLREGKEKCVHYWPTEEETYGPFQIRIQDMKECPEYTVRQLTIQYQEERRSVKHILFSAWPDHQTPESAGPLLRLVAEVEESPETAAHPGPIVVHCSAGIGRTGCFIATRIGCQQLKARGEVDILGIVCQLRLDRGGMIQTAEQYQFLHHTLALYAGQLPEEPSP
Cdc25B inh: human M-phase inducer phosphatase 2 inhibition; P30305; recombinant Cdc25B, OMFP fluorescence Ex485/Em525; inhibition, %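 (compounds tested at 10 µM final in the well)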; actives 0.1% (n = 65,000); AID 368; in the data active = inhibition above about 50%
DUSP1 inh: inhibitors of human MKP-1 phosphatase; actives 0.15% (n = 65,000); P28562; inhibition, %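 (compounds tested at a single concentration somewhere between 10 and 100 µM)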; recombinant MKP-1, OMFP hydrolysis fluorescence; AID 374;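 active = inhibition above about 50%, limit read from the data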;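 note: 0% = DMSO max control wells and 100% = wells with enzyme stopped by NaOH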
Hsp90 inh: displaces geldanamycin probe from tumor Hsp90 | NCI-N417 lysate Hsp90, Cy3B-geldanamycin FP displacement | inhibition, % at 30 µM | actives 0.35% (n = 64,000) | AID 429;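 active = inhibition above 50%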;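 note: 0% = tracer plus lysate wells and 100% = tracer alone without lysate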
BAP1 inh: inhibitors of human BAP1 deubiquitinase | Q92560 | actives 0.48% (n = 72,000) | calls only at 20 µM | recombinant BAP1, Ub-AMC hydrolysis fluorescence kinetic; active compounds read low | AID 436;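 active = activity remaining at or below 50% of control, provided the compound also passes the data quality filters; inactive = the rest, including low values that fail the filters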;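 note: 100% = DMSO wells rate and 0% = substrate alone blank rate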
* hit, by the source's call; i = inactive; . = no result given; + = active, no number; ! = not confirmed by another sample.

SMILES | HePTP inh | Cdc25B inh | DUSP1 inh | Hsp90 inh | BAP1 inh
N[C@@H](CCl)C(=O)O | . | . | . | 2.1 | i
Cc1ccc(C=C2C(=O)NC(=S)N(c3ccccc3F)C2=O)s1 | 10.7 | . | . | . | .
COc1ccc(CCNCc2ccccc2C(F)(F)F)cc1 | -7.8 | . | . | . | .
Cc1ccc(/C=C2/C(=O)NC(=O)N(c3ccc(Cl)cc3)C2=O)o1 | -3.0 | . | . | . | .
C[C@H]1C2Cc3ccc(O)cc3C1(C)CCN2CC1CC1 (some centres not stated) | . | . | . | 0.7 | i
NC(Cc1cc(O)c(O)cc1O)C(=O)O (configuration not stated) | . | . | . | 93.6* | +
CCCCn1c(=O)c(C(=O)Nc2nc3ccccc3[nH]2)c(O)c2ccccc21 | 5.3 | -3.2 | -21.2 | 0.9 | +
CCCCn1c(=O)c(C(=O)Nc2ccc(OC)cc2)c(O)c2ccccc21 | -6.5 | . | . | . | .
CN(N=O)c1ccc(O)c(O)c1 | . | . | . | 92.8* | i
CCN1C(=O)/C(=C/c2ccoc2)C(=O)NC1=S | 102.0* | . | . | . | .
CCCCOc1cc(C)cc2oc(=O)c3c(c12)CCCC3 | 11.1 | . | . | . | .
O=C1NC(=S)N(c2ccc(Br)cc2)C(=O)/C1=C/c1ccc(-c2ccccc2C(=O)O)o1 | 22.2 | . | . | . | .
CC(C)[C@@]1(NC(=O)[C@@H]2C[C@@H]3c4cccc5[nH]cc(c45)C[C@H]3N(C)C2)O[C@@]2(O)[C@@H]3CCCN3C(=O)[C@H](Cc3ccccc3)N2C1=O | 14.1 | 2.4 | 7.3 | 87.0*! | i
O=C1NC(=S)N(c2ccccc2F)C(=O)C1=Cc1ccco1 | 102.9* | . | . | . | .
CCCCn1c(NC(=O)c2ccco2)c(C(=O)OCC)c2nc3ccccc3nc21 | 8.7 | 32.8 | 22.0 | 72.5* | .
O=C1NC(=O)N(c2ccc(Cl)cc2)C(=O)/C1=C/c1ccc(Br)o1 | 100.1* | . | . | . | .
COc1ccc(C(CC(=O)N2CCC3(CC2)OCCO3)NS(=O)(=O)c2ccc(F)cc2)cc1 (configuration not stated) | 0.1 | 52.3* | 2.8 | 2.7 | i
CCN1C(=O)/C(=C/c2cccn2C)C(=O)NC1=S | 100.0* | . | . | . | .
CCCCn1c(=O)c(C(=O)Nc2ccc(Br)cc2)c(O)c2ccccc21 | 7.7 | . | . | . | .
C=CCN1C(=O)/C(=C\C=C\c2ccco2)C(=O)NC1=S | 102.3* | . | . | . | .
O=C(Cc1ccccc1)N1CCN(Cc2ccco2)CC1 | 5.3 | . | . | . | .
O=C1NC(=S)N(c2ccccc2)C(=O)/C1=C/c1ccco1 | 102.3* | . | . | . | .
C[C@H]1CCCC(=O)CCC/C=C/c2cc(O)cc(O)c2C(=O)O1 | 8.0 | -15.4 | 1.4 | 87.1* | i
COc1ccc(N2C(=O)/C(=C/c3ccc(I)o3)C(=O)NC2=S)cc1 | 101.0* | . | . | . | .
COc1ccc(C=C2C(=O)NC(=O)NC2=O)c(OC)c1 | -6.3 | . | . | . | .
SMILES | HePTP inh | Cdc25B inh | DUSP1 inh | Hsp90 inh | BAP1 inh
CN1CC[C@@]2(C)c3cc(O)ccc3N(C)C12 (some centres not stated) | . | . | . | 90.8* | i
COc1cc(/C=C/[N+](=O)[O-])ccc1OC(C)=O | 11.6 | . | . | . | .
COc1ccc(CN2C(=O)NC(=O)/C(=C\c3ccoc3)C2=O)cc1 | 7.9 | . | . | . | .
CN1C2CCC1CC(OC(=O)CCN1CCCC1)C2 (configuration not stated) | 16.4 | 76.6* | -2.0 | -0.1 | i
COCCNCCOc1c(C(C)C)cccc1C(C)C | -7.4 | . | . | . | .
Cc1ccccc1-n1c(O)c(C=C2C=CC=N2)c(=O)[nH]c1=S | 103.4* | . | . | . | .
Cn1c(O)c(/C=C2\C=CC=N2)c(=O)[nH]c1=O | 7.8 | . | . | . | .
COc1ccc(Br)cc1CN1CCN(C(=O)COc2ccccc2)CC1 | 11.6 | . | . | . | .
CCC(C)N1CCN(C(=O)COc2ccc(Cl)cc2)CC1 (configuration not stated) | -16.0 | . | . | . | .
COc1cc2c(cc1OC)-c1c(OC)c(OC)cc3c1C(C2)N(C)CC3 (configuration not stated) | -1.1 | 2.7 | 15.8 | 91.0* | i
O=C1NC(=S)N(c2ccc(F)cc2)C(=O)/C1=C/c1ccc(Br)o1 | 104.3* | . | . | . | .
Cn1cccc1CNCCc1ccc2c(c1)OCO2 | 5.1 | . | . | . | .
O=C1NC(=O)N(c2ccccc2)C(=O)/C1=C/c1ccoc1 | 6.8 | . | . | . | .
C=CCN1C(=O)/C(=C\c2cccn2-c2ccc([N+](=O)[O-])cc2)C(=O)NC1=S | 102.0* | . | . | . | .
